Assay results published in PubChem BioAssay AID651871 (Sanford-Burnham Center for Chemical Genomics, 2012).
Values joined by “and” are separate entries in the source; they are usually repeats but may differ in a detail not shown here. Equal entries are not always repeated.

Tested on: H9c2
Test: protection of cardiomyocytes from stress damage, SAR follow-up, cell-based, panel, H9c2 and HL-1, ATP luminescence, set 2 (AID 651871);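 also: cells exposed to stressor for 2 h before ATP readout; reference of the scale not given here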
Conditions: H9c2/HL-1 cardiomyocytes, 2-deoxyglucose stress, with 2-deoxyglucose; run 3, at 79 µM (top of the series)

| Structure (SMILES) | activity (protection/inhibition) |
| --- | --- |
| COc1ccc2nc(-c3cc(OC)c(OC)c(OC)c3)cc(C(=O)NCC(=O)Nc3ccc(C(C)=O)cc3)c2c1 | 75.4% |
| COc1ccc2c(c1OC)C(=O)N1c3ccccc3C(=O)N(Cc3cccc(Cl)c3Cl)C21 (stereo not drawn) | 71.2% and 81.8% and -10.3% |
| CCOC(=O)c1cccc(NC(=O)CNC(=O)c2cc(-c3cc(OC)c(OC)c(OC)c3)nc3ccccc23)c1 | 92.4% |
